The structures appear in SMILES notation. Measured potencies and affinities stand elsewhere. Results filed as inconclusive are left out. The source made the active and inactive calls. The rule behind the calls is not given here.

This experiment in a line: general cell-killing toxicity readout – plate reader, dry powder samples, cytotoxicity control for PAX8 inhibitor project, dose response (AID 743021). The note with it: cell line, non-specific cytotoxicity counter-screen; series mostly up to 35 µM; activity change, negative = cytotoxicity: at the top concentration.
`CCCCCC(=O)N/N=C(\C)c1ccc(N2CCCCC2)cc1`: the “activity change, negative = cytotoxicity” value was -18.3% (inactive).

For the compound `CN(C(=O)COC(=O)C1CCN(S(=O)(=O)c2c(Cl)cccc2Cl)CC1)C1CCS(=O)(=O)C1` (stereo not given), the “activity change, negative = cytotoxicity” value was -6.48% (inactive).

Consider `O=[N+]([O-])c1cc(-c2nnc(-c3ccccc3)o2)ccc1Oc1ccc(Cl)cc1`, for which the “activity change, negative = cytotoxicity” value was 19.3% (inactive).

Consider `CC(=O)C1=C(O)C(=O)N(CCc2ccccc2)C1c1ccccc1[N+](=O)[O-]` (stereo not given), for which the “activity change, negative = cytotoxicity” value is 25.4% (inactive).

For `CN1CCN(C(=S)Nc2ccc(Cl)c(Cl)c2)CC1`, the “activity change, negative = cytotoxicity” value was -13.9% (inactive).

As to `OCC1CCCN(C(=S)Nc2ccc(OC(F)F)cc2)C1` (stereo not given), the “activity change, negative = cytotoxicity” value is 21.6% (inactive).

As to `Cc1ccc(NC(=O)c2c([N+](=O)[O-])c(C(C)(C)C)nn2C)c(C)c1`, the “activity change, negative = cytotoxicity” value is -5.23% (inactive).

For `CCCNC(=O)COC(=O)/C=C/c1ccco1`, the “activity change, negative = cytotoxicity” value is 0.516% (inactive).

On to `COc1ccc(NC(=O)C[C@H]2C(=O)N(c3ccc(OC)cc3)C[C@@H]2C)cc1`, for which the “activity change, negative = cytotoxicity” value is -8.34% (inactive).

In the case of `Oc1ccc(F)c2cccnc12`, the “activity change, negative = cytotoxicity” value is -25.2% (inactive).

For `C[C@@H]1CN([C@@H](C)CO)C(=O)CCCn2nncc2CO[C@H]1CN(C)S(=O)(=O)c1ccc(Cl)cc1`, the “activity change, negative = cytotoxicity” value was -7.08% (inactive).

Take `Cc1cc(C)c2c(c1)/C(=N/NC(=O)c1cc(C)oc1C)CCC2`: the “activity change, negative = cytotoxicity” value is -25.5% [at 16 µM] (inactive).

With `Cc1ccc2nc(-c3ccc(NC(=S)NC4CC(C)(C)NC(C)(C)C4)cc3)sc2c1`, the “activity change, negative = cytotoxicity” value was -23.8% (inactive).

`COc1ccc(C(C)NC(=O)c2ccc(Br)cc2)cc1OC` (stereo not given): the “activity change, negative = cytotoxicity” value is -13% (inactive).

Take `Cc1ccc(-c2ccc([C@@H]3[C@H](CO)N4CCCCN(C(=O)Nc5cccc(F)c5)C[C@@H]34)cc2)cc1`: the “activity change, negative = cytotoxicity” value was -3.97% (inactive).

As to `O=C(NCC1CCCO1)C(=O)NCC(c1ccco1)N1CCN(c2ccccc2)CC1` (stereo not given), the “activity change, negative = cytotoxicity” value is -0.51% (inactive).

`COc1ccc(C(=O)NC(=S)NNC(=O)COc2ccccc2)cc1`: the “activity change, negative = cytotoxicity” value is 41.8% (inactive).

Consider `Cc1cnc(NC(=O)CSc2nnc(C)n2N)s1`, for which the “activity change, negative = cytotoxicity” value is -1.14% (inactive).

In the case of `CCN1CCN(c2nc(-c3cccs3)nc3ccccc23)CC1`, the “activity change, negative = cytotoxicity” value is -9.55% (inactive).

As for `Cc1ccc(/C=C/C(=O)N2CCN(c3cccc(C(F)(F)F)c3)CC2)cc1`, the “activity change, negative = cytotoxicity” value was -5.42% (inactive).

For `CN(C)CC#Cc1ccc([C@@H]2[C@H](CO)N3CCCCN(C(=O)Nc4ccc(F)cc4)C[C@@H]23)cc1`, the “activity change, negative = cytotoxicity” value was -27.4% (inactive).

`O=C(Cc1nnc(NC(=O)c2ccccc2)s1)N/N=C/c1ccco1`: the “activity change, negative = cytotoxicity” value is -4.3% (inactive).

Regarding `COc1ccc(C)cc1NC(=O)C1CCCN(S(=O)(=O)c2cccc3nonc23)C1` (stereo not given), the “activity change, negative = cytotoxicity” value was 18.7% (inactive).

Take `CC(C)(C)OC(=O)[C@H](Cc1ccccc1)NC(=O)c1nc[nH]c1C(=O)N[C@@H](Cc1ccccc1)C(=O)OC(C)(C)C`: the “activity change, negative = cytotoxicity” value is -1.38% (inactive).

With `C[C@H](CO)N1C[C@H](C)[C@@H](CN(C)C(=O)Nc2ccnc(N3CCOCC3)c2)OCc2cnnn2CCCC1=O`, the “activity change, negative = cytotoxicity” value is -7.06% (inactive).

`CCCCCCCCNC(=O)c1cnccn1`: the “activity change, negative = cytotoxicity” value was 18.5% (inactive).

`Cc1nnc(N/N=C/c2cccc(C(F)(F)F)c2)n1N`: the “activity change, negative = cytotoxicity” value was -1.1% (inactive).

As for `O=C(NCc1ccc(F)cc1)C1(c2cccs2)CCOCC1`, the “activity change, negative = cytotoxicity” value was 28.2% (inactive).

For the compound `Cn1ccnc1SCc1nc2c(cnn2-c2ccccc2)c(=O)[nH]1`, the “activity change, negative = cytotoxicity” value is 17.5% (inactive).

As for `O=C(NNC(=O)c1cccc2ccccc12)c1cccc(F)c1`, the “activity change, negative = cytotoxicity” value was -6.08% (inactive).

As for `O=C(/C=C/c1ccc(Cl)cc1Cl)N1CCN(c2ccccc2[N+](=O)[O-])CC1`, the “activity change, negative = cytotoxicity” value was 8.11% (inactive).

Consider `COc1ccc(C(=O)N/N=C/c2ccc(OC(=O)c3cccs3)cc2)cc1`, for which the “activity change, negative = cytotoxicity” value is -5.44% (inactive).

As for `O=C(Cc1cccs1)N/N=C/C=C/c1ccccc1`, the “activity change, negative = cytotoxicity” value was -6.77% (inactive).

As to `CO[C@@H]1CN(C)C(=O)c2cc(NC(=O)c3nc4ccccc4s3)ccc2OC[C@H](C)NC[C@H]1C`, the “activity change, negative = cytotoxicity” value is -1.86% [at 30 µM] (inactive).

As for `Nn1cnnc1N/N=C\c1ccc(-c2ccccc2[N+](=O)[O-])o1`, the “activity change, negative = cytotoxicity” value is 14% (inactive).

`Nc1ccc2c(c1)CC(=O)c1ccccc1S2`: the “activity change, negative = cytotoxicity” value is 24.4% (inactive).

On to `COc1ccc2c(c1)OC/C(=C/c1cccs1)C2=O`, for which the “activity change, negative = cytotoxicity” value was -4.86% (inactive).

On to `Cc1cc([N+](=O)[O-])nn1CCCC(=O)Nc1sc2c(c1C(N)=O)CCC(C)C2` (stereo not given), for which the “activity change, negative = cytotoxicity” value was 47.7% (inactive).

In the case of `O=C(Cn1cc(C(F)(F)F)ccc1=O)Nc1ccc2c(c1)OCO2`, the “activity change, negative = cytotoxicity” value was -10.7% (inactive).

On to `Cc1ccc(-c2nc(C)sc2CC(=O)OCC(=O)Nc2cccc([N+](=O)[O-])c2)cc1`, for which the “activity change, negative = cytotoxicity” value is -18.5% (inactive).
